# The whole screen tested about 59,000 compounds, of which about 25 (0.04%) were called active. How the calls were made is not given here. Shown is part of a subset that was picked to be rich in actives.
# Assay: qHTS Assay for Spectroscopic Profiling in Resorufin Spectral Region
# Settings: Compound fluorescence, resorufin region 547/598 nm, buffer; hits give high values
# Description: NIH Molecular Libraries Screening Centers Network [MLSCN] NIH Chemical Genomics Center [NCGC] […] Occasionally, the artifactual effect may originate from the compound#s own spectral or other biophysical properties which generally tend to track its assay concentration. Pre-screening/profiling the library with respect to the compounds# spectral properties should help one exclude false positives early on. While the most informative fluorescent profiling data set is obtained by performing a full excitation and emission scan of each well by using a monochromator-based plate reader, such an approach is practical only on a very limited scale as scanning each well requires long time. An alternative approach, applied here, is to perform plate reader scans using selected excitation and emission wavelength pairs to generate a multidimensional relational database that correlates compound concentration and the respective relative fluorescence intensity at a given wavelength set. A standard curve of resorufin present on each plate as six-point concentration series, was used to compute a normalized fluorescence response, termed dye-equivalent concentration, for each compound at each concentration.
# NCGC Assay Protocol Summary: Buffer: 100 mM Tris buffer, pH 8.0 Dye standard plate: The wells in columns 1 through 4 of a Kalypsys polypropylene 1536-well compound plate were filled with standard solutions of fluorophore corresponding to the spectral region of interest. Solutions of resorufin were placed in the following wells: M1, N1: 3 mM, M2, N2: 300 uM, M3, N3: 30 uM, M4, N4: zero (DMSO), O1, P1: 3 uM, O2, P2: […], O3, P3: 300 nM, O4, P4: zero (DMSO). Assay Steps: Six uL of buffer were dispensed to 1536-well Greiner black plates. Compounds and dye standards (23 nL) were transferred via Kalypsys PinTool. The plates were incubated for 15 min at room temperature, and then read on ViewLux (Perkin-Elmer) High-throughput CCD imager using 547 nm and 598 nm excitation and emission filter set. Keywords: NIH Roadmap, MLSCN, MLI, MLSMR, qHTS, NCGC, Resorufin, Fluorescent Profiling.
row,Compound,max dye-equivalent concentration
1,OCCCNCc1ccccn1,inactive
2,C=CCn1c(SCc2csc(C)n2)nc2scc(-c3ccc(C)o3)c2c1=O,inactive
3,CCOc1ccc(C(C)C)cc1S(=O)(=O)n1nc(C)cc1C,inactive
4,Cc1nc2cnc(Nc3ccccc3)nc2n(C[C@H]2CCCO2)c1=O,inactive
5,CSc1ccc(-c2c(C#N)c(N)nc3c2c(C)nn3-c2ccccc2)cc1,inactive
6,O=c1[nH]nc(CSCc2ccccc2Cl)[nH]1,inactive
7,Cc1nc2ccccc2cc1O,inactive
8,COc1ccc(CCn2c(NCCCN3CCOCC3)nc3c2c(=O)[nH]c(=O)n3C)cc1,inactive
9,COc1cc2[nH]c(=S)n(CCN3CCCCC3C)c(=O)c2cc1OC (configuration not stated),inactive
10,Cc1ccc(S(=O)(=O)NCCN2CCOCC2)cc1C,inactive
11,COc1ccc(Cc2nnnn2CC(=O)O)cc1,inactive
12,Cc1ccc(CNC(=O)CN2CCN(Cc3ccc(Cl)cc3)C2=O)cc1,inactive
13,Cc1cc(C)c2nc(N3CCCC3)c(C#N)cc2c1,inactive
14,COc1ccc(S(=O)(=O)NC(CC(=O)NCc2ccccc2OC)c2ccco2)cc1 (configuration not stated),inactive
15,Cc1ccc(NC(=O)CN2CCC3(O)CCCCC3C2c2ccc3c(c2)OCO3)c(C)c1 (configuration not stated),inactive
16,COc1ccccc1C1/C(=C(/O)c2ccc(OC(C)C)cc2)C(=O)C(=O)N1c1cc(C)on1 (configuration not stated),inactive
17,COc1cc(C(=O)Nc2oc(-c3ccccc3)c(-c3ccccc3)c2C#N)cc(OC)c1OC,inactive
18,CO[C@@H]1/C=C\O[C@]2(C)Oc3c(C)c(O)c4c(O)c(c(CN(C)C)c(O)c4c3C2=O)NC(=O)/C(C)=C\C=C[C@@H](C)[C@@H](O)[C@H](C)[C@@H](O)[C@H](C)[C@H](OC(C)=O)[C@@H]1C,inactive
19,O=C(Nc1cnn(Cc2ccc(Cl)cc2)c1)C1CCCC1,inactive
20,COc1ccc(CN2C(=O)CN=C2Nc2ccc(C)cc2C)cc1,inactive
21,CNc1ncnc2ccc(-c3cccc(NS(C)(=O)=O)c3)cc12,inactive
22,N#CC1=C(N)Oc2n[nH]c(CSc3ccccc3)c2C12C(=O)Nc1ccccc12 (configuration not stated),inactive

row,Compound,max dye-equivalent concentration
1,COc1ccc(O)c(C(=O)c2cnc3onc(C(C)C)c3c2)c1,inactive
2,CCC(C(=O)N1CCOCC1)n1c(C(=O)OC)cc2occc21 (configuration not stated),inactive
3,CC(C)(C)c1cc(C(=O)NCc2cccnc2)ccn1,inactive
4,Cc1ccc(C(=O)CS(C)(=O)=O)cc1,inactive
5,Cc1c(-c2nn(C)c(=O)c3ccccc23)oc2ccc(F)cc2c1=O,inactive
6,CC1(CCC(=O)OC2CCCCC2)OCCO1,inactive
7,Cc1nc2cnc(N3CCN(C)CC3)nc2n(CCC#N)c1=O,inactive
8,C[C@@H]1C[C@H]2[C@@H]3C[C@H](F)C4=CC(=O)C=C[C@@]4(C)[C@]3(F)[C@H](O)C[C@]2(C)[C@@]1(O)C(=O)CO,inactive
9,O=c1[nH]c(=O)n([C@H]2C[C@H](O)[C@H](CO)O2)cc1Br,inactive
10,CC(=O)N1CCC(C(=O)Nc2nc(-c3ccccc3)ns2)CC1,inactive
11,CC(=O)Nc1ccc(S(=O)(=O)Nc2ccc(N3CCOCC3)c(F)c2)cc1,inactive
12,CCC(=O)NC(=Nc1nc2ccccc2s1)NC(=O)CC,inactive
13,CCOC(=O)CSc1nc2c(sc(=S)n2CCc2ccccc2)c(=O)n1Cc1ccco1,inactive
14,Fc1ccccc1CCNc1nnnn1-c1ccccc1,inactive
15,O=C(COc1ccc2c3c(c(=O)oc2c1)CCC3)NC1CCCCC1,inactive
16,Cn1c(=NC(=O)c2cnccn2)sc2ccccc21,inactive
17,O=C(NCc1ccco1)c1cc2sccc2n1Cc1ccc(F)cc1,inactive
18,Cc1cccc(C)c1NC(=O)CCCSc1nnc(-c2ccco2)n1-c1ccccc1,inactive
19,O=C(CCCn1c(SCC(=O)c2ccc(F)cc2)nc2ccccc2c1=O)NCc1ccco1,inactive
20,CCN1C(=O)/C(=C\N2CCN(c3cccc(Cl)c3)CC2)SC1=S,inactive
21,COc1cc(OC)c(C(=O)NC2CC(C)(C)NC(C)(C)C2)cc1OC,inactive
22,COc1ccccc1-c1nc(NCCNC(C)=O)c2ccccc2n1,inactive

row,Compound,max dye-equivalent concentration
1,C[C@H](CCC(=O)NCC(=O)O)[C@H]1CC[C@H]2[C@H]3[C@@H](C[C@@H](O)[C@]12C)[C@]1(C)CC[C@H](O)C[C@@H]1C[C@@H]3O,inactive
2,O=C(NCCCN1CCOCC1)c1cc(-c2ccc(Cl)cc2)on1,inactive
3,O=C(Cn1c(=S)nc2ccccn21)N1CCc2ccccc2C1,inactive
4,COc1cccc2cc(C(=O)N(C)C)c(=O)oc12,inactive
5,CCN(c1ccccc1)S(=O)(=O)c1cccc(C(=O)O)c1,inactive
6,COc1ccc(CCNC(=O)c2ccc3c(c2)NC(=O)C(N2CCOCC2)S3)cc1OC (configuration not stated),inactive
7,CC(C)(CNCC(O)c1ccccc1)N1CCOCC1 (configuration not stated),inactive
8,Cc1ccc(NC(=O)NCC(c2cccnc2)N2CCOCC2)cc1 (configuration not stated),inactive
9,Cc1ccc(S(=O)(=O)N2CCOCC2)cc1C(=O)NCc1ccc(F)cc1,inactive
10,CCCCOc1ccc(C(C)(O)CCN2CCOCC2)cc1 (configuration not stated),inactive
11,CCCOC(=O)C1=C(C)NC2=C(C(=O)C(C(=O)OC)C(C)C2)C1c1ccc(N(C)C)cc1 (configuration not stated),inactive
12,O=C(CCCN1C(=O)CCC1=O)Nc1ccc(Cl)c(C(F)(F)F)c1,inactive
13,CCOC(=O)N1CCN(C(=O)c2nn(-c3ccc(C)cc3)c(=O)c3c2c2ccccc2n3C)CC1,inactive
14,C=CCn1c(COc2ccccc2C)nnc1SCC(=O)O,inactive
15,O=C(O)C1CC=C(Cl)CC1C(=O)NCc1ccccc1 (configuration not stated),inactive
16,O=C(CSc1nc2ccccc2o1)N1CCN(c2ccccc2)CC1,inactive
17,O=C(Nc1cnccn1)c1cccnc1,inactive
18,C[N+]1(CCNC(=O)/C=N/O)CCCCC1,inactive
19,C=CCn1c(SCc2nnc(-c3ccccc3)o2)nnc1C(O)c1ccccc1 (configuration not stated),inactive
20,CCc1c(C)nc2ncnn2c1N1CCC(C(=O)NCc2ccc3c(c2)OCO3)CC1,inactive
21,Cn1c(=O)c(CCc2ccccc2)nc2cnc(Nc3ccccc3)nc21,inactive
22,COCCn1c(=O)c(-c2cccc(F)c2)nc2cncnc21,inactive

row,Compound,max dye-equivalent concentration
1,CCCC(=O)Nc1cc(OCC)c(NC(=O)NC2CCCCC2)cc1OCC,inactive
2,Cn1c(SCC(=O)OC2CCCCC2)nnc1-c1ccc(S(=O)(=O)N2CCCC2)cc1,inactive
3,Cc1nn2c3cc(N4CCOCC4)ccc3nc2c2ccccc12,inactive
4,O=C1CSC(=O)N1CCOCCN1C(=O)CSC1=O,inactive
5,O=C1[C@@H]2C(Cc3ccc(O)cc3)NC3(C(=O)Nc4ccc(F)cc43)[C@@H]2C(=O)N1c1ccc(F)cc1 (some centres not stated),inactive
6,CCNc1ncc2nc(CCc3ccccc3)c(=O)n(-c3ccc(OC)cc3)c2n1,inactive
7,Cc1cnc(CNc2cc(-c3c(C)noc3C)ncn2)cn1,inactive
8,Cc1c(C(=O)CN2CCOCC2)[nH]c2ccccc12,inactive
9,O=C1N=C(N2CCOCC2)CS1,inactive
10,COCCn1c(=O)c(-c2ccc(OC)cc2)nc2cnc(Oc3cccc(Cl)c3)nc21,inactive
11,CC(C)C(c1nnnn1C1CCCC1)N1CCN(c2ccccc2F)CC1 (configuration not stated),inactive
12,COc1ccc(CC(NC(C)=O)C(=O)NC2CCN(C(=O)Nc3ccc(C#N)cc3)CC2)cc1OC (configuration not stated),inactive
13,Cc1ccc(C(=O)NCC(=O)O)cc1S(=O)(=O)N1CCCCC1,inactive
14,Cc1nc(NC(CC(C)C)C(=O)O)c2nc(C)oc2n1 (configuration not stated),inactive
15,CN(C(=O)CSc1nnnn1-c1ccccc1)C1CCCCC1,inactive
16,O=S(=O)(NCc1ccccn1)c1ccc(Br)s1,inactive
17,Cc1c(S(=O)(=O)O)ccc(N=Nc2c(O)c(C(=O)O)cc3ccccc23)c1Cl,inactive
18,CN(c1ccccc1)c1ccc(/C=c2\s/c(=C(/C#N)C(=O)C(C)(C)C)n(Cc3ccco3)c2=O)cc1,27 nM (active)
19,Cc1cc(C)c2[nH]c(=O)c(C(c3nnnn3Cc3ccc4c(c3)OCO4)N3CCCC3)cc2c1 (configuration not stated),inactive
20,CC(=O)OCc1cc(=O)n(C)c(=O)n1C,inactive
21,CCOC(=O)N1CCN(C(=O)CSc2nnc(-c3c[nH]c4ccccc34)n2CCOC)CC1,inactive
22,NS(=O)(=O)c1cc2c(cc1Cl)NC(C(Cl)Cl)NS2(=O)=O (configuration not stated),inactive

row,Compound,max dye-equivalent concentration
1,CCN(CC(=O)NC(C)C)C(=O)CCNC(=O)c1ccc(Cl)cc1,inactive
2,O=C(Nc1ccccc1)c1cccnc1Nc1ccccc1,inactive
3,Nc1nc2c(ncn2[C@H]2CC[C@@H](CO)O2)c(=O)n1C(=O)c1ccccc1,inactive
4,CCCOc1ccccc1-c1nc(SCCC(=O)O)n[nH]1,inactive
5,Cc1cccc(NC(=O)CSc2nc3c(c(=O)[nH]2)CCC3)c1C,inactive
6,O=C1C(=O)N(CCN2CCOCC2)C(c2ccccn2)/C1=C(/O)c1ccc(Cl)cc1 (configuration not stated),inactive
7,O=C(Nc1ccc(Cl)cn1)Nc1cccs1,inactive
8,O=c1c(-c2ccc(F)cc2)nc2cncnc2n1-c1ccccc1,inactive
9,CCOC(=O)N1CCN(C(=O)Cc2ccc(-n3c(=S)[nH]c4ccccc4c3=O)cc2)CC1,inactive
10,Cc1cc(C)nc(NC2=NCC(=O)N2c2ccc(Cl)cc2)n1,inactive
11,CCOc1ccc(N(CC(=O)NCc2ccc(OC)cc2)S(=O)(=O)c2c(C)noc2C)cc1,inactive
12,COc1ncc2nc(-c3ccc(Cl)cc3)c(=O)n(C)c2n1,inactive
13,CC(C)(C)NC(=O)Cn1nnc(-c2ccccc2Cl)n1,inactive
14,COc1cccc(OCC(O)CN2CCN(CCO)CC2)c1 (configuration not stated),inactive
15,Nc1cc(=O)nc(SCc2ccccc2)n1Cc1ccco1,inactive
16,Cc1cc(C)c(C)c(S(=O)(=O)Nc2ccc(O)cc2)c1C,inactive
17,NS(=O)(=O)c1cc(Cl)c(Cl)c(S(N)(=O)=O)c1,inactive
18,CCC(C)(C)n1nnnc1C(c1ccccc1OC)N1CCSCC1 (configuration not stated),inactive
19,CCC(=O)Nc1cccc(NC(=O)CSc2nnnn2C2CCCC2)c1,inactive

# From PubChem BioAssay AID588 (National Center for Advancing Translational Sciences (NCATS), 2007)
